Assay [1] in a line: ATG_GLI_CIS: Attagene CIS-FACTORIAL HepG2 Assay for human Zinc Finger Protein GLI1 (AID 2282945). To be noted: HepG2, Attagene cis-factorial reporter mRNA, GLI element; actives raise or lower the signal. In outline:
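Bidirectional curve fits relative to DMSO, using reporter mRNA levels from RT-PCR plus capillary electrophoresis. Cells were HepG2 transiently carrying cis-regulated reporter constructs, harvested 24 h after dosing.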

The target of assay [2] is Bile acid receptor (Homo sapiens) (UniProt Q96RI1). Put plainly: ATG_IR1_CIS: Attagene CIS-FACTORIAL HepG2 Assay for human Nuclear Receptor Subfamily 1 Group H Member 4 (NR1H4), IR1 submotif (AID 2282946). To be noted: IR1 reporter transcription, actives raise or lower the signal. In outline:
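HepG2 cells transiently transfected with multiplexed cis-element reporter units read endogenous transcription factor activity. After 24 h compound exposure, reporter mRNA was quantified by RT-PCR, fluorescent labelling, HpaI digestion and capillary electrophoresis; bidirectional fitting versus DMSO baseline.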

Assay [3] is described as follows: ATG_GRE_CIS: Attagene CIS-FACTORIAL HepG2 Assay for human Glucocorticoid Response Elements (GRE) (AID 2282947). To be noted: HepG2 GRE cis-reporter, Attagene multiplex mRNA; actives raise or lower the signal. In outline: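 Multiplexed cis-reporter mRNA induction, HepG2, 24 h post-dose. RT-PCR, FAM-labelled, HpaI-digested amplicons by CE. Bidirectional fit vs DMSO.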

Assay [4] in a line: ATG_ISRE_CIS: Attagene CIS-FACTORIAL HepG2 Assay for human Interferon Regulatory Factor 1 (IRF1) binding to an Interferon-Stimulated Response Element (ISRE) (AID 2282948). To be noted: HepG2 ISRE cis-reporter (Attagene), mRNA transcription readout; actives raise or lower the signal. In outline: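 Multiplexed mRNA reporter readout in human liver HepG2 cells: cis-element-driven reporters transfected, compound added for 24 h, transcripts amplified, fluorescently labelled and sized by capillary electrophoresis; curve fitting bidirectional against DMSO.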

A short description of assay [5]: ATG_M_32_CIS: Attagene CIS-FACTORIAL HepG2 Assay for M32 Transcription Factor (Internal Marker) (AID 2282949).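 Note: background control marker of the multiplexed CIS panel rather than a real target.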 To be noted: HepG2 Attagene cis-factorial M32 reporter, mRNA; actives raise or lower the signal. In outline:
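Using DMSO as baseline, bidirectional curve fits were applied to reporter mRNA signals. These came from transiently transfected HepG2 cells exposed for 24 h, with RNA analysed by RT-PCR, FAM primer extension, HpaI digestion and CE.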

The nature of assay [6]: ATG_M_06_CIS: Attagene CIS-FACTORIAL HepG2 Assay for M06 Transcription Factor (Internal Marker) (AID 2282950). To be noted: HepG2 Attagene CIS-FACTORIAL M06 internal marker reporter; actives raise or lower the signal. In outline: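 Read-out is fluorescence of labelled reporter cDNA fragments resolved by capillary electrophoresis after RT-PCR. Cells: HepG2 carrying transfected cis-promoter reporter units, treated 24 h. Gain or loss of signal fitted relative to DMSO.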

The target of assay [7] is Hypoxia-inducible factor 1-alpha (Homo sapiens) (UniProt Q16665). Description: ATG_HIF1a_CIS: Attagene CIS-FACTORIAL HepG2 Assay for human Hypoxia Inducible Factor 1 (HIF1A) (AID 2282951). To be noted: HepG2 Attagene cis-factorial HIF1a reporter transcription; actives raise or lower the signal. In outline:
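Dosed 24 h, transfected HepG2 cells yielded total RNA whose reporter transcripts were RT-PCR-amplified and sized by capillary electrophoresis using fluorescent labelling; DMSO defined baseline, with gain and loss of signal both fitted.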

For assay [8], the target named is Hepatocyte nuclear factor 6 (Homo sapiens) (UniProt Q9UBC0). Description: ATG_HNF6_CIS: Attagene CIS-FACTORIAL HepG2 Assay for human Hepatocyte Nuclear Factor 6 (HNF6) (AID 2282952). To be noted: HepG2 Attagene cis-factorial HNF6 reporter transcription; actives raise or lower the signal. A digest of the protocol:
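First, HepG2 cells were transfected with the multiplexed cis reporter library and dosed with chemical for 24 h. Next, RNA was reverse-transcribed, PCR-amplified and fluorescently labelled. Finally, HpaI-digested fragments were read by capillary electrophoresis.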

Assay [9] concerns the target Heat shock factor protein 1 (Homo sapiens) (UniProt Q00613). Description: ATG_HSE_CIS: Attagene CIS-FACTORIAL HepG2 Assay for human Heat Shock Transcription Factor 1 (HSE) (AID 2282953). To be noted: HepG2 HSE cis-reporter, Attagene RNA transcription; actives raise or lower the signal. A digest of the protocol:
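HepG2, transient MRTU transfection, cis-promoter reporters (endogenous TF activity). 24 h compound. RNA → oligo(dT) RT → PCR → 6-FAM primer extension → HpaI cut → CE. Bidirectional fit vs DMSO.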

Assay [10] can be described thus: ATG_MRE_CIS: Attagene CIS-FACTORIAL HepG2 Assay for human Metal Responsive Element (MRE) (AID 2282954). To be noted: HepG2 MRE cis-reporter transcription, Attagene multiplex; actives raise or lower the signal. In outline: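 Multiplexed cis-reporter assay in human HepG2 liver cells, 24 h incubation with test chemical. Reporter transcripts measured by RT-PCR and capillary electrophoresis; values from bidirectional curve fitting versus DMSO.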

Active and inactive are the calls of the source. Rule for the calls: active = hit-call score of the fitted dose curve at least 0.9, where 1 is the maximum; inactive = score below 0.9.

Sequence of Hepatocyte nuclear factor 6 (Homo sapiens) (Q9UBC0 whole entry, looked up, the tested form may be a part): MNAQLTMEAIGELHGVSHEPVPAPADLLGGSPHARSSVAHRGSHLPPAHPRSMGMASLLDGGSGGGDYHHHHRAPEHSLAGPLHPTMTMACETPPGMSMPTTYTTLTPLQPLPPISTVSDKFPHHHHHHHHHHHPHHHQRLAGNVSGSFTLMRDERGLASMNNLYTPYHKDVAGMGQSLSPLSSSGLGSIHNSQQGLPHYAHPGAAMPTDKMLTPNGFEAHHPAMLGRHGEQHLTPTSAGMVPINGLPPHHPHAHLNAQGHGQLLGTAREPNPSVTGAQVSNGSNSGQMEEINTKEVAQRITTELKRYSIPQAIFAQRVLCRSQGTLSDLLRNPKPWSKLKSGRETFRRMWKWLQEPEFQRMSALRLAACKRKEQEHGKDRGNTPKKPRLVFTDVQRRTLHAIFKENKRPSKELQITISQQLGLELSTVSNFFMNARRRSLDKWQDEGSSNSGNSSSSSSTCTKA
Sequence of Heat shock factor protein 1 (Homo sapiens) (Q00613 whole entry, looked up): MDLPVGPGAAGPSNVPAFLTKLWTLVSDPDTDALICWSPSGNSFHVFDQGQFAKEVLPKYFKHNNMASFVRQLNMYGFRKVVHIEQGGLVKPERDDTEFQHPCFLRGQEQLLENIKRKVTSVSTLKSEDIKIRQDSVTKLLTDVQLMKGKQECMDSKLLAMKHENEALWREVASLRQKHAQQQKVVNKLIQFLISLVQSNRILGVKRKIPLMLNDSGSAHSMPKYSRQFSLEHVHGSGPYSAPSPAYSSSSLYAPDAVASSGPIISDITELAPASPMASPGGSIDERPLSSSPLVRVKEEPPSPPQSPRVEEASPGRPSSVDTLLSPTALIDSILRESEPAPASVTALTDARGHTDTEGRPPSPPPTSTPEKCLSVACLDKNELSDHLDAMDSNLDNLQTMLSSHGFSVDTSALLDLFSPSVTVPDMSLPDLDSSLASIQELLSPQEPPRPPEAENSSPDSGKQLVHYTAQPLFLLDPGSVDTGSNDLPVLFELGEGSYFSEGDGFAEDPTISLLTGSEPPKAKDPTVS
Sequence of Hypoxia-inducible factor 1-alpha (Homo sapiens) (Q16665 whole entry, looked up): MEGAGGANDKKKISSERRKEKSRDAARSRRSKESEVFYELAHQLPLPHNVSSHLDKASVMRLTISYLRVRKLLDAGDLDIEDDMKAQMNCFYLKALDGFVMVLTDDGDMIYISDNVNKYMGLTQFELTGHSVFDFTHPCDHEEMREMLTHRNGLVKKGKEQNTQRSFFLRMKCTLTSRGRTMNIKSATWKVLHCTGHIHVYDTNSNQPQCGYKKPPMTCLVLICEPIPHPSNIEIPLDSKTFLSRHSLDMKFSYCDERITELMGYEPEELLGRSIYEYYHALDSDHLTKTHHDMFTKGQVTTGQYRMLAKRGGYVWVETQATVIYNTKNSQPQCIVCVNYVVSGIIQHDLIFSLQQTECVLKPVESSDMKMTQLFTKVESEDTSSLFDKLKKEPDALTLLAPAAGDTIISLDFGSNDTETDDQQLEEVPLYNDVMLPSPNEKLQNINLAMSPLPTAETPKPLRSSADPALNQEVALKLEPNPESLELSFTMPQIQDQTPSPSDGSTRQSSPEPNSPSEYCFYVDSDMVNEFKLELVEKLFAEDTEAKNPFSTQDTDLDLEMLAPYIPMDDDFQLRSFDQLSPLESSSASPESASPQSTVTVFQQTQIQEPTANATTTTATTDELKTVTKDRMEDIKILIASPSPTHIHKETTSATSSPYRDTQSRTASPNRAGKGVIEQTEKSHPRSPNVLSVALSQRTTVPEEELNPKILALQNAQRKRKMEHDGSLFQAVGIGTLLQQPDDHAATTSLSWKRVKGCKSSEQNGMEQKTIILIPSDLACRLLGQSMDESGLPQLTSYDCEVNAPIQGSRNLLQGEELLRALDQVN
Sequence of Bile acid receptor (Homo sapiens) (Q96RI1 whole entry, looked up): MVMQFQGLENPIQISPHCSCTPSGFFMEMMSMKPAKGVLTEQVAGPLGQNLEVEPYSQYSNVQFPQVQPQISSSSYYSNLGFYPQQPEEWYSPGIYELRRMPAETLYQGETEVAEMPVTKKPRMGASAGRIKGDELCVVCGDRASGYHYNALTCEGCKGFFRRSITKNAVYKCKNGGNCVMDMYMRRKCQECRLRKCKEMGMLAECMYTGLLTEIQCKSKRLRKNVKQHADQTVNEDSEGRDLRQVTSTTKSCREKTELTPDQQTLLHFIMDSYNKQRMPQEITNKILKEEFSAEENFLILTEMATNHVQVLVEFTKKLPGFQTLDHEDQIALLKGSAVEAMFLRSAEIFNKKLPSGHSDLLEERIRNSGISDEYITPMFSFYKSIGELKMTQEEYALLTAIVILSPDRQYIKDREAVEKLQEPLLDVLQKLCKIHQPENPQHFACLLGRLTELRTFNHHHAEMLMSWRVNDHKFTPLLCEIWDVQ

As for `CC(C)(C)c1cc(Cc2cc(C(C)(C)C)c(O)c(C(C)(C)C)c2)cc(C(C)(C)C)c1O`, the compound was called inactive in assay [1], in assay [2], in assay [3], in [4], in assay [5] and in [6]. For the same compound, the compound was called inactive in assay [7], in [8], in assay [9] and in [10].
`O=C=NCc1cccc(CN=C=O)c1`: the call in assay [1], in assay [2], in assay [3], in assay [4], in assay [5] and in assay [6] was inactive. Further, the call in assay [7], in assay [8], in assay [9] and in assay [10] was inactive.
With `O=C(O)C(F)(F)OC(F)(F)C(F)(F)OC(F)(F)C(F)(F)OC(F)(F)F`, the compound was called inactive in [1], in assay [2], in assay [3], in assay [4], in [5] and in [6]. Further, the compound was called inactive in [7], in assay [8] and in assay [10]. Besides, the AC50 in assay [9] was 104 µM (active).
As to `CCN=c1cc2oc3cc(NCC)c(C)cc3c(-c3ccccc3C(=O)OCC)c-2cc1C`, the concentration at half-maximal activity (AC50) in [1] is 16.3 µM (active); in assay [2], 16.5 µM (active); in assay [4] it was 8.05 µM (active); in assay [9] it was 17 µM (active); in assay [10] it was 9.29 µM (active). Besides, the compound was classed as inactive in assay [3], in assay [5], in [6], in [7] and in assay [8].
Turning to `CC(C)OC(=O)COc1ccc(Cl)cc1Cl`, the outcome in assay [1], in assay [2], in [3], in assay [4], in assay [5] and in assay [6] was inactive. Further, the compound was classed as inactive in [7], in assay [8], in assay [9] and in assay [10].
For `CCOCN(C(=O)CS(=O)(=O)O)c1c(C)cccc1CC`, the call in assay [1], in assay [2], in [3], in assay [4], in assay [5] and in assay [6] was inactive. The outcome in assay [7], in assay [8], in assay [9] and in assay [10] was inactive.
`CCCCC(CC)COC(=O)c1ccc(N(C)C)cc1` (stereo not given): the compound was called inactive in assay [1], in [2], in assay [3], in [4], in assay [5] and in assay [6]. For the same compound, the outcome in [7], in assay [8], in assay [9] and in assay [10] was inactive.
As for `NC(=O)C(F)(F)C(F)(F)C(F)(F)C(F)(F)C(N)=O`, the compound was classed as inactive in assay [1], in assay [2], in assay [3], in assay [4], in [5] and in assay [6]. For the same compound, the result in [7], in assay [8], in [9] and in [10] was inactive.
Consider `CCCCCCCCCCCC(=O)Cl`, for which the result in [1], in assay [2], in assay [3], in assay [4], in [5] and in [6] was inactive. The outcome in [7], in assay [8], in assay [9] and in assay [10] was inactive.
Turning to `Cc1ccc(O)cn1`, the compound was called inactive in assay [1], in assay [2], in [3], in assay [4], in assay [5] and in [6]. The outcome in [7], in assay [8], in assay [9] and in assay [10] was inactive.
As for `CC(=O)CCC(C)C`, the compound was classed as inactive in assay [1], in [2], in assay [3], in [4], in assay [5] and in assay [6]. For the same compound, the result in [7], in assay [8], in assay [9] and in assay [10] was inactive.
Take `CC(=O)c1ccccc1N`: the compound was classed as inactive in assay [1], in assay [2], in [3], in [4], in assay [5] and in assay [6]. Besides, the compound was classed as inactive in [7], in assay [8], in assay [9] and in assay [10].
Turning to `FC(F)(F)C(F)(F)C(F)(F)C(F)(F)C(F)(F)C(F)(F)CC[Si](Cl)(Cl)Cl`, the call in assay [1], in [2], in [3], in assay [4], in assay [5] and in assay [6] was inactive. Moreover, the call in [7], in assay [8], in assay [9] and in assay [10] was inactive.
`CCOC(=O)CC(=O)C(F)(F)C(F)(F)F`: the call in [1], in [2], in assay [3], in assay [4], in assay [5] and in assay [6] was inactive. Further, the compound was classed as inactive in [7], in assay [8], in assay [9] and in [10].
`CC(C)CCCC(C)CCO` (stereo not given): the call in assay [1], in assay [2], in [3], in assay [4], in assay [5] and in assay [6] was inactive. Also, the result in assay [7], in assay [8], in assay [9] and in assay [10] was inactive.
With `CCOCOCC`, the outcome in [1], in assay [2], in [3], in [4], in assay [5] and in assay [6] was inactive. In addition, the compound was classed as inactive in assay [7], in assay [8], in assay [9] and in assay [10].
Take `NC(O)(C(F)(F)F)C(F)(F)F`: the call in [1], in [2], in assay [3], in [4], in [5] and in assay [6] was inactive. The result in assay [7], in [8], in assay [9] and in assay [10] was inactive.
Consider `O=C(O)C(F)(F)C(F)(F)C(F)(F)C(=O)O`, for which the compound was classed as inactive in assay [1], in [2], in [3], in assay [4], in [5] and in assay [6]. In addition, the compound was called inactive in [7], in [8], in assay [9] and in assay [10].
Regarding `CCN(CC)c1ccc2c(c1)Oc1cc(N(CC)CC)ccc1C21OC(=O)c2ccccc21`, the compound was called inactive in assay [1], in [2], in [3], in [5], in [6] and in [7]. The outcome in assay [8], in assay [9] and in assay [10] was inactive. The AC50 in assay [4] was 55.3 µM (active).
Take `Brc1ccccn1`: the compound was classed as inactive in [1], in assay [2], in assay [3], in assay [4], in assay [5] and in assay [6]. For the same compound, the outcome in assay [7], in assay [8], in assay [9] and in assay [10] was inactive.
For the compound `Cc1ccc2c(c1)OCC(=O)CO2`, the result in [1], in [2], in assay [3], in assay [4], in [5] and in [6] was inactive. Moreover, the compound was called inactive in [7], in assay [8], in assay [9] and in assay [10].
For the compound `OCC(F)(F)C(F)(F)C(F)(F)C(F)(F)C(F)(F)C(F)(F)C(F)(F)C(F)(F)CO`, the call in assay [1], in assay [2], in [3], in assay [4], in assay [5] and in assay [6] was inactive. The compound was called inactive in assay [7], in [8], in assay [9] and in assay [10].
In the case of `NS(=O)(=O)C(F)(F)C(F)(F)C(F)(F)C(F)(F)C(F)(F)C(F)(F)F`, the compound was called inactive in [1], in [2], in assay [3], in assay [4], in [5] and in [6]. The compound was classed as inactive in [7], in assay [8] and in [9]. Besides, the AC50 in assay [10] is 59 µM (active).

The values are drawn from PubChem BioAssay (EPA / NIEHS).
